The record followed here is PMC5892938, “SARNAclust: Semi-automatic detection of RNA protein binding motifs from immunoprecipitation data”.

Whole data set: some 11,000 sequences, median “log2 fold change” near 0.00022, cut for the highest 2% near 0.34. The list shows a part of the results.

This experiment concerns the target GST-SBP-SLBP (stem-loop binding protein) (Homo sapiens, UniProt Q14493 1-270). In words: targeted RNA Bind-n-Seq; RBNS binding buffer: 25 mM Tris pH 7.5, 150 mM KCl, 3 mM MgCl2, 0.1% Tween, 0.5 mg/mL BSA, 1 mM DTT; 27 nM protein, 750 pM RNA pool; temperature not stated; high values mean tight binding. As to conditions: protein: recombinant; tags: N-terminal GST and SBP (pGEX6P1-SBP); structured_RNA. The procedure, abridged: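 The GST-SBP-tagged protein was expressed in Rosetta(DE3) pLysS E. coli, glutathione-purified and incubated at 27 nM with 750 pM of a designed, T7-transcribed RNA oligo pool in RBNS binding buffer. Bound RNA was reverse transcribed with a 10-nucleotide barcoded primer, PCR-amplified and sequenced on a MiSeq with 200-cycle paired-end reads. Reads were joined with FLASH, aligned with HISAT2 and collapsed by barcode. The binding signal is the DEseq log2 fold change of read counts per sequence.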
For “GGUCACGUCUCAAUCAACUCAUCGCCAGGAGUUUGCUCCUGUAUUUUCAACAGCUCGCAGUCAAG”, the binding signal was 0.321 ± 0.274 log2 fold change.
For “GGUCACGUCUCAAUCAACUCUUUCUCAGGAGUUUCCUCCUGUUUACUCAACAGCUCGCAGUCAAG”, the binding signal came to 0.312 ± 0.17 log2 fold change.
On to “GGUCACGUCUCAAUCAACUCUUUCUCAGGAGUUUACUCCUGUAUAUUCAACAGCUCGCAGUCAAG”, for which the binding signal turned out to be 0.355 ± 0.213 log2 fold change.
“GGUCACGUCUCAAUCAACUCAAUCUCAGGAGUUUUCUCCUGUAUACUCAACAGCUCGCAGUCAAG”: the binding signal worked out at 0.429 ± 0.219 log2 fold change.
Take “GGUCACGUCUCAAUCAACUCUAUCUCAGGAGUUUACUCCUGUAUAUUCAACAGCUCGCAGUCAAG”: the binding signal was found to be 0.337 ± 0.252 log2 fold change.
The figure for “GGUCACGUCUCAAUCAACUCAUCGUCAGGAGUUUUCUCCUGUAAACUCAACAGCUCGCAGUCAAG” is 0.313 ± 0.233 log2 fold change.
For “GGUCACGUCUCAAUCAACUCAUACGAGGGGGGGAAAACCCCUUUACCCUCUCCAUCAACAGCUCGCAGUCAAG”, the binding signal came to 0.329 ± 0.398 log2 fold change.
Take “GGUCACGUCUCAAUCAACUCCAUCGAGGGGGGGAAAACCCCUUUACCCUCCAAUUCAACAGCUCGCAGUCAAG”: the binding signal is 0.49 ± 0.445 log2 fold change.
In the case of “GGUCACGUCUCAAUCAACUCAAACGAGGGGGGGAAAACCCCUUUACCCUCCAUAUCAACAGCUCGCAGUCAAG”, the binding signal was found to be 0.344 ± 0.458 log2 fold change.
As for “GGUCACGUCUCAAUCAACUCCAUCGAGGGGGGGAAAACCCCUUUACCCUCAAUAUCAACAGCUCGCAGUCAAG”, the binding signal was 0.429 ± 0.437 log2 fold change.
Turning to “GGUCACGUCUCAAUCAACUCCAAAGAGGGGGGGAAAACCCCUUUACCCUCACUUUCAACAGCUCGCAGUCAAG”, the binding signal is 0.398 ± 0.419 log2 fold change.
With “GGUCACGUCUCAAUCAACUCCAAAGAGGGGGGGAAAACCCCUUUACCCUCCGUUUCAACAGCUCGCAGUCAAG”, the binding signal is 0.395 ± 0.435 log2 fold change.
Under “GGUCACGUCUCAAUCAACUCCAAAGAGGGGGGGAAAACCCCUUUACCCUCAACCUCAACAGCUCGCAGUCAAG” stands 0.316 ± 0.391 log2 fold change.
Consider “GGUCACGUCUCAAUCAACUCCAAAGAGGGGGGGAAAACCCCUUUACCCUCCGCAUCAACAGCUCGCAGUCAAG”, for which the binding signal is 0.352 ± 0.42 log2 fold change.
For the sequence “GGUCACGUCUCAAUCAACUCAGAAGAGGGGGGGAAAACCCCUUUACCCUCCAAAUCAACAGCUCGCAGUCAAG”, the binding signal came to 0.431 ± 0.433 log2 fold change.
For “GGUCACGUCUCAAUCAACUCCAAAGAGGGGGGGAAAACCCCUUUACCCUCCACAUCAACAGCUCGCAGUCAAG”, the binding signal amounted to 0.399 ± 0.418 log2 fold change.
Regarding “GGUCACGUCUCAAUCAACUCCAAAGAGGGGGGGAAAACCCCUUUACCCUCGUCCUCAACAGCUCGCAGUCAAG”, the binding signal amounted to 0.369 ± 0.406 log2 fold change.
Turning to “GGUCACGUCUCAAUCAACUCUAUCGAGGGGGGGAAAACCCCUUUACCCUCACACUCAACAGCUCGCAGUCAAG”, the binding signal was found to be 0.573 ± 0.408 log2 fold change.
Consider “GGUCACGUCUCAAUCAACUCAAUCGAGGGGGGGAAAACCCCUUUACCCUCACUCUCAACAGCUCGCAGUCAAG”, for which the binding signal was determined as 0.375 ± 0.412 log2 fold change.
Consider “GGUCACGUCUCAAUCAACUCCAUCGAGGGGGGGAAAACCCCUUUACCCUCACUCUCAACAGCUCGCAGUCAAG”, for which the binding signal was found to be 0.322 ± 0.422 log2 fold change.
The figure for “GGUCACGUCUCAAUCAACUCACACGAGGGGGGGAAAACCCCUUUACCCUCUCUAUCAACAGCUCGCAGUCAAG” is 0.553 ± 0.407 log2 fold change.
For “GGUCACGUCUCAAUCAACUCUUCCGAGGGGGGGAAAACCCCUUUACCCUCACUAUCAACAGCUCGCAGUCAAG”, the binding signal was found to be 0.347 ± 0.442 log2 fold change.
As for “GGUCACGUCUCAAUCAACUCUCCCGAGGGGGGGAAAACCCCUUUACCCUCACUAUCAACAGCUCGCAGUCAAG”, the binding signal was determined as 0.31 ± 0.449 log2 fold change.
In the case of “GGUCACGUCUCAAUCAACUCUCUCGAGGGGGGGAAAACCCCUUUACCCUCACAAUCAACAGCUCGCAGUCAAG”, the binding signal was 0.571 ± 0.435 log2 fold change.
Regarding “GGUCACGUCUCAAUCAACUCACACGAGGGGGGGAAAACCCCUUUACCCUCUACCUCAACAGCUCGCAGUCAAG”, the binding signal was 0.472 ± 0.426 log2 fold change.
With “GGUCACGUCUCAAUCAACUCUAUCGAGGGGGGGAAAACCCCUUUACCCUCACAAUCAACAGCUCGCAGUCAAG”, the binding signal stood at 0.599 ± 0.418 log2 fold change.
On to “GGUCACGUCUCAAUCAACUCUACAGAGGGGGGGAAAACCCCUUUACCCUCACUCUCAACAGCUCGCAGUCAAG”, for which the binding signal worked out at 0.332 ± 0.424 log2 fold change.
As to “GGUCACGUCUCAAUCAACUCAAUAGAGGGGGGGAAAACCCCUUUGCCCUCAAUCUCAACAGCUCGCAGUCAAG”, the binding signal turned out to be 0.451 ± 0.42 log2 fold change.
For the sequence “GGUCACGUCUCAAUCAACUCCAUAGAGGGGGGGAAAACCCCUUUGCCCUCGAAAUCAACAGCUCGCAGUCAAG”, the binding signal turned out to be 0.382 ± 0.389 log2 fold change.
For the sequence “GGUCACGUCUCAAUCAACUCAAUAGAGGGGGGGAAAACCCCUUUGCCCUCAACAUCAACAGCUCGCAGUCAAG”, the binding signal turned out to be 0.421 ± 0.37 log2 fold change.
On to “GGUCACGUCUCAAUCAACUCAAUAGAGGGGGGGAAAACCCCUUUGCCCUCGAAAUCAACAGCUCGCAGUCAAG”, for which the binding signal was 0.399 ± 0.404 log2 fold change.
With “GGUCACGUCUCAAUCAACUCAUUAGAGGGGGGGAAAACCCCUUUGCCCUCAAAAUCAACAGCUCGCAGUCAAG”, the binding signal worked out at 0.487 ± 0.428 log2 fold change.
Consider “GGUCACGUCUCAAUCAACUCAUUAGAGGGGGGGAAAACCCCUUUGCCCUCAUACUCAACAGCUCGCAGUCAAG”, for which the binding signal came out at 0.461 ± 0.451 log2 fold change.
For “GGUCACGUCUCAAUCAACUCACUAGAGGGGGGGAAAACCCCUUUGCCCUCCAACUCAACAGCUCGCAGUCAAG”, the binding signal was found to be 0.317 ± 0.385 log2 fold change.
Take “GGUCACGUCUCAAUCAACUCCUUAGAGGGGGGGAAAACCCCUUUGCCCUCAUACUCAACAGCUCGCAGUCAAG”: the binding signal was 0.464 ± 0.44 log2 fold change.
The figure for “GGUCACGUCUCAAUCAACUCACUAGAGGGGGGGAAAACCCCUUUGCCCUCAUACUCAACAGCUCGCAGUCAAG” is 0.37 ± 0.365 log2 fold change.
